Results as given in the supplement of paper PMC11417369.
The full ranking holds about 25,000 sequences; the median of “ln(normalized median fluorescence intensity)” is about 9.7, and the highest 2% start at about 11. This excerpt belongs to a sample that is enriched for the highest values.

The sequences below were run on PfAP2-HC AP2 domain (GST-tagged) (assay: gcPBM binding intensity (ln(normalized median fluorescence intensity)); higher = stronger DNA binding).
Method in brief: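 Each value is the highest Masliner-normalised natural-log median intensity across replicate spots of either orientation of a probe. The probes were primer-extended double-stranded 36-bp intergenic genomic sequences on an Agilent 4 × 180k array, alongside negative controls, exposed for 1 h to GST-tagged P. falciparum DNA-binding domains expressed in E. coli. Bound protein was picked up with Alexa488 anti-GST antibody and scanned at 488 nm.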

Sequence | gcPBM binding intensity (ln)
TATAAATATACAAACACACATACAAACATATATATA [CACACA_site1120] | 10.2
ATAAATAAAGGACACACACACACACTAGAAAAAAAA [CACACA_site5450] | 11.1
AAATTTGGCAGACACACACACACACGCACACGCACA [CACACA_site6423] | 11.5
TAATAAAACATATATACACACATTATAAATACATAT [CACACA_site5014] | 10
ATTTGGCATGGACACACACACACACCGACAGACATA [CACACA_site4491] | 11.4
GATGAATAAATCAAAGCACACATACACCCACATATA [CACACA_site7986] | 11.2
TATAATATTATACATAGTACACATCACACATCGCAA [XGTACX_site4650] | 9.99
TATAAAAGGAAACACACACACATATATATATATATA [CACACA_site939] | 10.5
AAATAGCCAAAAATCATGCACACCTAAAAAAAAAAA [CACACA_site2572] | 9.77
ATATAATATATATATAAACACACAAAAAAAATTATA [CACACA_site8434] | 9.97
TAAAATAACTCACAAAGTACAAAAATAAGCATATGA [XGTACX_site7046] | 9.79
AAAAAAAAAGATCACACACACATAAATATAAACAAA [CACACA_site5285] | 10.9
AATATAAATAAAAACACACACACACCCATATATATA [CACACA_site2267] | 11.3
TACATAAATTAAAACACACACACACTAAAAAAAAAA [CACACA_site7130] | 10.5
AATAAATATAAATACACACCCATATAAATATAAATA [CACACA_site7264] | 10.1
AAAAAACACAGACACACACACATATACATACATACA [CACACA_site2666] | 10.7
ATAATTAACAAATACACACACACACCCAGACAAAAA [CACACA_site4445] | 10.8
AATTAACAAAAACACACACACACACCCACAAAAAAA [CACACA_site517] | 11.4
CAGTTTAATTTACATAGTACATAATATTTTAATTTT [XGTACX_site1793] | 9.65
TATAAAAATAAGCACACACACAAATATATATTTATT [CACACA_site922] | 10.3

Sequence | gcPBM binding intensity (ln)
CACAGACACGGACACACACACACACCCACATATATA [CACACA_site4355] | 11.5
ATATATATATATATGTGTACATATAAGATAGAAGAA [XGTACX_site3198] | 10.2
AAATTTATGAACCTAGTGCAGAAATTAAAAAGATGA [GTGCAC_site9396] | 9.54
TTTTAATTAGTACAAACACACATATACACCCAAAAA [CACACA_site5422] | 10
CACACGCACGAACACACACACACACGCATATAAATA [CACACA_site6302] | 10.9
TAAAAAATAAAATAATGTACATATGAATTATATATT [XGTACX_site8398] | 9.68
AAAAAAAAAACAAATACACACGCACCCAAAAAAAAA [CACACA_site8166] | 10.2
CAAGAAACAGTGATACGTACACATATATATATATAT [XGTACX_site3229] | 9.91
ATATTAAACAGACACACACACATATATTTATTTATA [CACACA_site7564] | 10.4
ACCATATAAATAAACACACACACACCGATATATATA [CACACA_site5310] | 10.6
TATAATAATACTTATTGTACGATTAGCTTAATTCGT [XGTACX_site15] | 9.51
TATATATATTTATGCACACAAAATATATTATATAAT [CACACA_site5955] | 9.67
TTTATTCAAATATAATGTACTTTCTACAAATTCAAT [XGTACX_site8119] | 9.43
TACAAATATGGACACACACACATATATATATATATA [CACACA_site4488] | 11.3
TAAAAGTTGAAGCACACACACAAAAGAAATACAATA [CACACA_site6649] | 11.3
AAATTATTTCCGTGTACACATAAATATATATTTTAT [CACACA_site5121] | 9.89
AACTTGTATTTATACACACACACACTGTCTTTTTTT [CACACA_site7009] | 10.5
TATATTATTTATTAGACACACATTATTAATATATTT [CACACA_site1078] | 9.79
ATAAAATGAACAAACACACACACATATATATATATA [CACACA_site2402] | 10.9
ATGTTTTATAAAAGGCGTACACATATGCTTAAGTAA [XGTACX_site6232] | 9.71

Sequence | gcPBM binding intensity (ln)
CGCATACACGGACACACACACACATATATATATATA [CACACA_site4520] | 10.9
ATTAAAATATAAGTCACACATATATATATATATATA [CACACA_site6145] | 9.51
GAATACACCACGCACACACACTTGAGAAAAAATAAA [CACACA_site7747] | 10.3
GGTACATACAGACACACACACAAAAAAAAAAAAATA [CACACA_site6844] | 11.2
CTCATTTTTGTACAGGTGCACTTATCGTTACACTAT | 9.93
CATAAATACAAATATACACACATATTTATATTTATA [CACACA_site7277] | 9.78
GGAATAATATAAAACACACACATAAATATAAATATA [CACACA_site3376] | 10.7
CACAAAAATAGACACACACACATATAAATAAATATA [CACACA_site6598] | 10.4
TTGTTTCTTTTTTTTTGTACATATATATTGTATATT [XGTACX_site7602] | 9.89
AAATCATGTTGAAGGGGTACAAAATATGTAATGTTG [XGTACX_site6222] | 9.82
ATAATTAACAAATACACACACACACCCCCACAAAAA [CACACA_site518] | 10.9
ATCTTGAAGATTATTTGTACACAAAAGTTAAAATAT [XGTACX_site242] | 9.47
GTGTACAGACACAAAATATATACATATATATATATA [CACACA_negctrl_site1796] | 9.51
AATTTTTTATTAAACACACAAACATATATATATATA [CACACA_site1937] | 9.66
TTTTTTTTAATTGTGATACGTATATTATTTAATGAT [CACACA_negctrl_site38] | 9.59
ATATCATTAAAAGGATGTACATATGTGTATACAATA [XGTACX_site871] | 9.84
AAAAAATTAATAAAAACACACAAAAAAAATAAACAA [CACACA_site1907] | 9.95
AATATAATGCAATATACACACATATATTTCTCTTTT [CACACA_site7276] | 9.94
CATACATACAAACACACACACACACCCATATATATA [CACACA_site2918] | 11.1
